Screening results (PubChem BioAssay)
Shown are actives, neighbours in structure and some others; about 1.6% of the full set was active somewhere.
VLA-4 antagonist: inhibitors of LDV-FITC binding to Mn2+-activated VLA-4, primary screen, Jurkat cells | Integrin alpha-4 (Homo sapiens), P13612 | LDV-FITC binding with Mn2+, flow cytometry; 100% = Mn2+-driven binding gain fully reversed | inhibition, % at 10 µM (by protocol) | 24,000 compounds, 0.2% hits | AID 529, 2006;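 active = inhibition above 50%; inconclusive = compound itself fluorescent, judged against control cell fluorescence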;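 note: 0% = Mn2+ stimulated cells lacking compound and 100% = ligand binding without Mn2+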
Target sequence (P13612 whole entry, looked up): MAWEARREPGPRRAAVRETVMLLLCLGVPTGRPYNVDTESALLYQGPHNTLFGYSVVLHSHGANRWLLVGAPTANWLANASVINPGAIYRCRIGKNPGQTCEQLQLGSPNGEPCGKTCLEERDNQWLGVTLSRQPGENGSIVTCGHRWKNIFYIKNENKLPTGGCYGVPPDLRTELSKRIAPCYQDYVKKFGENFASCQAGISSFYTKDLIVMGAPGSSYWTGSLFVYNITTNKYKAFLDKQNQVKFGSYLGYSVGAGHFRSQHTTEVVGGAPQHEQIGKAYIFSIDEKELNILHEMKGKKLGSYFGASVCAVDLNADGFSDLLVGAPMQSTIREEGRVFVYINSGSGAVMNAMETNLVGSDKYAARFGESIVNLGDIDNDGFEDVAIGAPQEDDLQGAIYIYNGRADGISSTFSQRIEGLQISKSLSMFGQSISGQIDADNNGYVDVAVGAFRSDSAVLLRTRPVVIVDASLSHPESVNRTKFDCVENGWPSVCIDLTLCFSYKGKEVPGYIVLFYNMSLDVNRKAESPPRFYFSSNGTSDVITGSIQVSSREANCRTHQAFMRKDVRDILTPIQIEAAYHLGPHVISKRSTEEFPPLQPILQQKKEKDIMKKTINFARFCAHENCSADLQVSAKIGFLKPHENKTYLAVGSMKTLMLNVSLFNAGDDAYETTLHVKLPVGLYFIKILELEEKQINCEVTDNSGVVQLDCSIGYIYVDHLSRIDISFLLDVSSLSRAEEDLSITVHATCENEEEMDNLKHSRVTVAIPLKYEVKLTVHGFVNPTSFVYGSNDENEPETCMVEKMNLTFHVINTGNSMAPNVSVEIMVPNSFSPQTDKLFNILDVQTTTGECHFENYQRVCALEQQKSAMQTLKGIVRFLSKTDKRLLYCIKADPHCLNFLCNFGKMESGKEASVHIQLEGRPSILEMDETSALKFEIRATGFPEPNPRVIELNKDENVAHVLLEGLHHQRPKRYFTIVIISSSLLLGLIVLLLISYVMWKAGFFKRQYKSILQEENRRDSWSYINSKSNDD
Proteasome disasm: inhibitors of ATP-driven 26S proteasome dissociation, primary screen, biochemical, bead-based flow cytometry, GFP-tagged proteasome | anti-FLAG beads, GFP-proteasome disassembly | inhibition of disassembly, % (concentration not given with the values) | 24,000 compounds, 0.2% hits | AID 751, 2007;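 active = inhibition of disassembly above about 33%, limit read from the data; inconclusive = likely self-fluorescent, control bead median signal at least 40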;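 note: plate controls were ATP control with full disassembly for no effect and ATP-gamma-S intact proteasomes for full effect; higher percent means more bead fluorescence retained so stronger block of disassembly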
Autofluor Jurkat: compound autofluorescence on Jurkat cells, primary screen, artefact control for VLA-4 allosteric ligand project, cell-based, flow cytometry; 24,000 compounds, 0.61% hits; fluorescence ratio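 (tested at 10 µM compound in the well)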; AID 576, 2007; hits give high values; 1 = vehicle-only cell background;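 active = fluorescence ratio above 2.44, which is 1 plus 3 SD of all ratios; inconclusive = signal too bright to measure linearly, ratio around 10 or more; inactive = fluorescence ratio below 2.44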;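 note: green fluorescence of cells measured with 488 nm excitation and 530 nm emission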
LNCaP diff act: activators of LNCaP prostate cell differentiation, primary screen, flow cytometry side scatter | 4 d | side scatter shift, % at 10 µM | 24,000 compounds, 0.56% hits;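 active = side scatter shift above 30%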;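 note: androgen-responsive LNCaP prostate cancer cells in charcoal-stripped serum medium; percent of cells past a gate set so DMSO wells show 10% shift; higher shift means more granular cells and more differentiation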
VLA-4 allo ag: enhancers of LDV-FITC binding to VLA-4 integrin, primary screen, Jurkat cells, flow cytometry; Integrin alpha-4 (Homo sapiens), P13612; activation, % at 10 µM (by protocol); 24,000 tested, under 10 active;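 active = fluorescent ligand binding to cells raised by more than 40% of the manganese-induced maximum; inconclusive = compound's own fluorescence above 85% of the ligand control signal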;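 note: 0% = ligand binding without compound and 100% = manganese-stimulated maximal binding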
* hit, by the source's call; u = inconclusive.

SMILES	VLA-4 antagonist	Proteasome disasm	Autofluor Jurkat	LNCaP diff act	VLA-4 allo ag
O=C(NCCN1CCOCC1)c1nn2c(c1Cl)NC(c1ccccc1)CC2C(F)(F)F (stereo not given)	-4.0	0.9	1	11.0	4.0
CCNc1c2c3c(cccc3n(C)c1=O)C(=O)c1ccccc1-2	u	58.8*	9.82*	4.0	u
O=C(c1ccc(CS(=O)(=O)c2cccc(C(F)(F)F)c2)o1)N1CCN(c2ccccn2)CC1	0.0	-0.8	1.11	3.0	-6.0
Cc1cc(N2C(=O)C(O)=C(C(=O)c3ccc(C)o3)C2c2cccs2)no1 (stereo not given)	-21.0	-0.2	1.09	9.0	6.0
COc1ccc(Cl)c(N2CCN(CCCNC(=O)Nc3ccc(C)cc3)CC2)c1	2.5	7.2	1.12	40.0*	-4.5
COc1cc(N2C(=O)NC3CC2(C)Oc2ccccc23)cc(OC)c1OC (stereo not given)	-4.0	0.2	0.91	6.0	3.0
O=C(NCc1ccccn1)C1CCC(=O)N1C1CCCC1 (stereo not given)	-16.0	-1.0	1	9.0	4.0
Cc1cc(C)n(Cc2ccc(F)cc2)c(=O)c1C#N	0.0	0.0	0.96	17.0	4.0
O=S(=O)(c1cnc[nH]1)N1CCc2ccccc21	u	2.5	3.08*	6.0	u
C/C(=N\O)C(=O)NCc1ccncc1	u	-4.1	6.16*	6.0	u
CC(=O)NC(C)C(=O)OCc1ccc(Cl)cc1Cl (stereo not given)	-10.0	-1.6	1.08	6.0	-0.5
O=C(COc1ccc(S(=O)(=O)N2CCCC2)cc1Cl)NC1CC1	-12.5	-0.1	1	36.0*	-1.0
CSc1ccc(C2C(C#N)=C(N)Oc3c2ccc(=O)c2c(C)oc(C)c32)cc1 (stereo not given)	u	u	u	33.0*	u
CCOc1cc2[nH]c(=O)n(CC3CCC(C(=O)NC(C)CC)CC3)c(=O)c2cc1OCC (stereo not given)	63.0*	1.7	1.03	18.0	-9.0
CCC(=O)Nc1nonc1-c1nc2ccccc2n1CC(C)C	u	-1.2	1.09	1.0	u
CN(C)c1ccc(/C=C/C(O)=C2/C(=O)N(C)C3(C)CC2c2ccccc2O3)cc1 (stereo not given)	u	84.6*	6.88*	6.0	u
COc1ccccc1CC1(C)NC(=O)N(CC(=O)Nc2cc(C)on2)C1=O (stereo not given)	-5.0	0.4	1.05	3.0	4.5
COC(=O)Cn1nc(-c2ccccc2)c2ccccc21	-8.0	-0.1	0.93	10.0	-4.0
CCCCNC(=O)C(C#N)c1nc2ccccc2nc1N1CCCC1 (stereo not given)	u	2.2	2.5*	14.0	u
O=S1(=O)C=C(Sc2nc3cc(Cl)ccc3o2)c2ccccc21	u	12.9	9.62*	25.0	u
O=C(c1c(F)cccc1F)N(Cc1ccccn1)C1CCCC1	-9.0	-1.3	1.02	15.0	14.0
Cn1c(=O)cc(OCC(=O)NCCCN2CCN(c3ccccc3F)CC2)c2ccccc21	-10.0	-1.2	1.14	9.0	-2.0
Cc1cc(=O)oc2ccc(OCC(=O)N(Cc3ccc(F)cc3)Cc3ccco3)cc12	11.0	-0.2	1.2	16.0	-2.0
CCOc1ccc2nc(N3CCC(C(=O)N4CCN(c5ccccn5)CC4)CC3)sc2c1	53.6*	0.6	1.29	12.0	-16.8
C=CCn1c(=O)/c(=C/c2ccc(O)cc2)s/c1=C(/C#N)c1nnc2n1CCCCC2	u	7.0	3.69*	7.0	u
SMILES	VLA-4 antagonist	Proteasome disasm	Autofluor Jurkat	LNCaP diff act	VLA-4 allo ag
CCOC(=O)N1CCC(Nc2nc3ccccc3n3cnnc23)CC1	5.5	0.5	0.99	8.0	0.0
Cc1n[nH]c(C)c1S(=O)(=O)N1CCCC(C(=O)NC2CCCc3ccccc32)C1 (stereo not given)	u	0.7	2.45*	4.0	u
COc1ccc(Cl)cc1N1CCN(CCNC(=O)Nc2ccccc2C)CC1	5.5	-7.8	0.97	45.0*	-11.0
O=C(c1ccccc1)c1ccc(N2CCNCC2)cc1	-9.0	-1.9	1.08	41.0*	1.5
COc1ccc(-n2cc(-c3ccccc3)c3c(N4CCN(CCO)CC4)ncnc32)cc1	8.3	0.5	1	44.0*	-5.3
O=C(Cn1c(=O)oc2cc(S(=O)(=O)N3CCCCCC3)ccc21)NC1CCCCCCC1	13.0	-0.4	1.01	24.0	-4.0
COc1ccc(NC(=O)CSc2ccccn2)cc1OC	2.5	-4.9	1.03	10.0	-2.0
CCOC(=O)CSc1nc2ccccc2n2cnnc12	u	0.8	7.34*	10.0	u
CCOC(=O)N1CCC(NS(=O)(=O)c2ccc3c(c2)OCC(=O)N3)CC1	4.0	0.4	1.09	2.0	-6.0
CCCOc1ccc(OC(=O)c2ccc(Br)o2)cc1	-8.0	0.5	0.83	5.0	7.0
CCOCCCNC(=O)C(NC(=O)CC1NC(=O)NC1=O)c1ccc(Cl)cc1 (stereo not given)	9.0	-0.3	0.93	4.0	4.0
Cc1cc(C)n2nnnc2c1C#N	-24.0	-0.3	0.88	37.0*	8.0
O=C(NCC12CC3CC(CC(C3)C1)C2)c1nn2c(c1Cl)NC(c1ccco1)CC2C(F)(F)F (stereo not given)	55.0*	8.8	1.16	25.0	8.0
CCOC(=O)Cn1c(=O)oc2cc(S(=O)(=O)Nc3cc(OCC)ccc3OCC)ccc21	u	0.8	1.44	6.0	u
CCOCC(=O)Nc1c(C(=O)Nc2ccc(OC)cc2OC)oc2ccccc12	-14.7	0.0	1.03	14.0	2.7
CCOCCCNS(=O)(=O)c1ccc2c(c1)oc(=O)n2CC(=O)OCC	u	2.5	2.48*	4.0	u
CCOC(=O)CSc1nc2ccccc2n1CC(=O)N1CCN(c2ccccc2)CC1	1.0	0.2	1.11	12.0	-3.5
O=c1[nH]c2c(s1)C(c1ccco1)C1C3CCC(C3)C1S2 (stereo not given)	22.0	2.0	1.6	20.0	-4.0
Cc1ccccc1-c1nc(CN2CCC(C(=O)NCCCN3CCOCC3)CC2)c(C)o1	3.0	-0.7	1.05	16.0	0.0
CCOC(=O)N1CCC(NS(=O)(=O)c2cc3c(cc2Cl)NC(=O)CO3)CC1	u	0.1	5.09*	2.0	u
Cc1ccc(-n2c(Cn3cnc4ccccc43)nnc2SCC(=O)O)cc1	-12.5	-2.0	1.05	6.0	-1.0
